# Active and inactive are the calls of the source. Rule for the calls: active = hit-call score of the fitted dose curve at least 0.9, where 1 is the maximum; inactive = score below 0.9.
# Target: CYP2C9, CYP2C9 (gene 1559) (UniProt P11712)
# Assay: ERF_FR_ADME_hCYP2C9: Eurofins (ERF) CYP450-related Enzyme Activity (ADME) Assay for CYP2C9
# Description: ERF_FR_ADME_hCYP2C9 is a biochemical, single-readout assay that uses extracted gene-proteins in a cell-free assay. Measurements were taken 0.66 hour after chemical dosing in a 96-well plate. See CYP2C9 inhibition (recombinant, MFC substrate).ERF_FR_ADME_hCYP2C9 is an assay component calculated from the ERF_FR_ADME_hCYP2C9 assay. It is designed to measure enzyme activity using a type of enzyme reporter as detected by fluorescence intensity of HFC with fluorimetry technology.Data from the assay component ERF_FR_ADME_hCYP2C9 was analyzed at the assay endpoint, ERF_FR_ADME_hCYP2C9, in the positive analysis fitting direction relative to acetonitrile as the negative control and baseline of activity. Using a type of enzyme reporter, loss-of-signal activity can be used to understand changes in enzymatic activity as they relate to gene CYP2C9. To generalize the intended target to other relatable targets, this assay endpoint is annotated to the cyp intended target family, where the subfamily is steroidogenesis-related.
# Human cells are incubated for 15 minutes at 37C with Diclofenac as substrate and Sulfaphenazole as control inhibitor. Test Sample Requirements: Minimum for 1) Screen: 25 ul of 10 mM stock -OR- 1 mg (pre-weighed) for 10 uM final testing. 2) Dose Response: 60 ul of 10 mM stock -OR- 1 mg (pre-weighed). […]
# CYP2C9, CYP2C9 (gene 1559), sequence (P11712 whole entry, looked up): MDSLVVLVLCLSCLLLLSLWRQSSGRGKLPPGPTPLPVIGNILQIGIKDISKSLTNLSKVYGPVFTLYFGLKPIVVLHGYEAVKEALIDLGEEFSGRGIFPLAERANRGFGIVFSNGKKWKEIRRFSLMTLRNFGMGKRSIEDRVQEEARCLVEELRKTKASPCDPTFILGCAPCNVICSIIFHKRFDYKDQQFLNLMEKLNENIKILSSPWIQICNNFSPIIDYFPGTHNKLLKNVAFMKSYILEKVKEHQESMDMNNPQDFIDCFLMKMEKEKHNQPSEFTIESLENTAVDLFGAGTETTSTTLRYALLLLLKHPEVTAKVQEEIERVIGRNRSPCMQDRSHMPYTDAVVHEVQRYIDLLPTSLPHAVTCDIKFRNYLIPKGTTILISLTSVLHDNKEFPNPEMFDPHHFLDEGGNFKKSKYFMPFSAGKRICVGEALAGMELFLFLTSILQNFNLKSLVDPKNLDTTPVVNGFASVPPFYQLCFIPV
row,SMILES,AC50
1,O=C(/C=C/c1ccc(O)cc1)CC(=O)/C=C/c1ccc(O)cc1,502 nM (active)

# — PubChem BioAssay AID2284058 (EPA ToxCast)
